About 83,000 compounds went through this panel and 20% of them were active in at least one assay; those are over-represented in the sample as a whole.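 Values shown are percent growth following 48 h exposure of cells in 96-well plates to a single concentration of compound; below 10 was considered active.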 The source made the active and inactive calls.
Assays:
Assay in all cases: NCI-60 one-dose screen, 48 h (100 = growth as untreated, 0 = no growth, -100 = all killed)
HT29 colon = details: 10 µM unless noted
SNB-75 CNS = details: 10 µM unless noted
SNB-19 CNS = details: 10 µM unless noted
U251 CNS = details: 10 µM unless noted
PC-3 prostate = details: 10 µM unless noted
SK-MEL-5 melanoma = details: 10 µM unless noted
UACC-62 melanoma = details: 10 µM unless noted
LOX IMVI melanoma = details: 10 µM unless noted
SK-MEL-28 melanoma = details: 10 µM
SK-MEL-2 melanoma = details: 10 µM unless noted
EKVX NSCLC = details: 10 µM unless noted
SN12C renal = details: 10 µM unless noted
UO-31 renal = details: 10 µM unless noted
TK-10 renal = details: 10 µM unless noted
ACHN renal = details: 10 µM unless noted
CAKI-1 renal = details: 10 µM unless noted
A498 renal = details: 10 µM unless noted
CCRF-CEM leukemia = details: 10 µM unless noted
MOLT-4 leukemia = details: 10 µM unless noted
SR leukemia = details: 10 µM unless noted

Measured: growth

Cc1ccc2[nH]c(=O)cc(-n3nncc3Cn3c4ccccc4c4ccccc43)c2c1
inactive: HT29 colon 113% | SNB-75 CNS 81.2% | SNB-19 CNS 97.1% | U251 CNS 99.2% | PC-3 prostate 92.8% | SK-MEL-5 melanoma 94.5% | UACC-62 melanoma 94.9% | LOX IMVI melanoma 98.2% | SK-MEL-28 melanoma 108% | SK-MEL-2 melanoma 103% | EKVX NSCLC 98.2% | SN12C renal 101% | UO-31 renal 73.7% | TK-10 renal 118% | ACHN renal 90% | CAKI-1 renal 85% | A498 renal 80% | CCRF-CEM leukemia 99.5% | MOLT-4 leukemia 101% | SR leukemia 103%

NCCCNc1nc2ccccc2c2c(=O)c3cc(F)ccc3sc12
active: HT29 colon -50.9% | U251 CNS -56.1% | UACC-62 melanoma -76.1% | LOX IMVI melanoma -92.1% | SK-MEL-28 melanoma 0.2% | TK-10 renal -46.6% | ACHN renal -66.7% | CCRF-CEM leukemia 0.338% | MOLT-4 leukemia -35% | SR leukemia 9.08%
inactive: SNB-75 CNS 25% | SNB-19 CNS 44.4% | PC-3 prostate 18.9% | SK-MEL-5 melanoma 76.4% | SK-MEL-2 melanoma 50.6% | EKVX NSCLC 35.6% | SN12C renal 41.7% | UO-31 renal 23% | CAKI-1 renal 33.8% | A498 renal 20.5%

COC(=O)/C(CCC=C(C)C)=C1\[C@@H](OC(C)=O)C[C@@]2(C)[C@H]1C[C@@H](O)[C@H]1[C@@]3(C)CC[C@H](NCCCNCCCCNCCCN)[C@@H](C)[C@@H]3CC[C@@]12C
inactive: HT29 colon 31.1% | SNB-75 CNS 93.4% | SNB-19 CNS 61.8% | U251 CNS 71.5% | PC-3 prostate 77.3% | SK-MEL-5 melanoma 12.6% | UACC-62 melanoma 31.9% | LOX IMVI melanoma 52.9% | SK-MEL-28 melanoma 19.9% | SK-MEL-2 melanoma 98.1% | EKVX NSCLC 66.2% | SN12C renal 38.2% | UO-31 renal 51.7% | TK-10 renal 69.4% | ACHN renal 42.4% | CAKI-1 renal 61.9% | A498 renal 69.1% | CCRF-CEM leukemia 70.6% | MOLT-4 leukemia 65.4% | SR leukemia 42.3%

COc1ccc(/C=C2/SC(=O)N(CC(=O)N3CCN(c4cc5c(cc4F)c(=O)c(C(=O)O)cn5C4CC4)CC3)C2=O)cc1
inactive: HT29 colon 99.2% | SNB-75 CNS 86.4% | SNB-19 CNS 101% | U251 CNS 101% | PC-3 prostate 104% | SK-MEL-5 melanoma 101% | UACC-62 melanoma 97.3% | LOX IMVI melanoma 93.9% | SK-MEL-28 melanoma 107% | SK-MEL-2 melanoma 108% | EKVX NSCLC 114% | SN12C renal 96.5% | UO-31 renal 81.8% | TK-10 renal 117% | ACHN renal 102% | CAKI-1 renal 92.4% | A498 renal 113% | CCRF-CEM leukemia 107% | MOLT-4 leukemia 108% | SR leukemia 94.4%

COc1cc(/C=C2\CN(C)C/C(=C\c3cc(CN4CCCC4)c(O)c(OC)c3)C2=O)cc(CN2CCCC2)c1O
inactive: HT29 colon 25.6% | SNB-75 CNS 75.3% | SNB-19 CNS 74.7% | U251 CNS 25.8% | PC-3 prostate 76.8% | SK-MEL-5 melanoma 89.3% | UACC-62 melanoma 81.7% | LOX IMVI melanoma 26.3% | SK-MEL-28 melanoma 90.7% | SK-MEL-2 melanoma 92.1% | EKVX NSCLC 83.9% | SN12C renal 53.6% | UO-31 renal 80.7% | TK-10 renal 101% | ACHN renal 79% | CAKI-1 renal 99.6% | A498 renal 98.2% | CCRF-CEM leukemia 34.1% | MOLT-4 leukemia 57.6% | SR leukemia 38.7%

COc1ccc(/C(C#N)=C/c2nc3c(N4CCOCC4)nc(Cl)nc3n2C)cc1OC
inactive: SNB-19 CNS 23.5% | U251 CNS 12.5% | SK-MEL-28 melanoma 15.1% | SK-MEL-2 melanoma 42.7% | EKVX NSCLC 20.1% | SN12C renal 11.2% | CCRF-CEM leukemia 11.8% | SR leukemia 17.7%
active: HT29 colon 3.73% | SNB-75 CNS -7.9% | PC-3 prostate 9.66% | SK-MEL-5 melanoma -50.5% | UACC-62 melanoma -5.32% | LOX IMVI melanoma -71% | UO-31 renal -92.9% | TK-10 renal -21.1% | ACHN renal -51.3% | CAKI-1 renal -14.2% | A498 renal -27.8% | MOLT-4 leukemia 2.05%

Clc1ccc(COc2ccc(Nc3ncnc4onc(-c5ccccc5)c34)cc2)cc1
inactive: HT29 colon 92.2% | SNB-75 CNS 67.8% | SNB-19 CNS 91.6% | U251 CNS 94% | PC-3 prostate 67% | SK-MEL-5 melanoma 83% | UACC-62 melanoma 64.2% | LOX IMVI melanoma 86.7% | SK-MEL-28 melanoma 92.1% | SK-MEL-2 melanoma 101% | EKVX NSCLC 95.6% | SN12C renal 87.8% | UO-31 renal 90.5% | TK-10 renal 91.4% | ACHN renal 41.7% | CAKI-1 renal 84.6% | A498 renal 69.2% | CCRF-CEM leukemia 73.2% | MOLT-4 leukemia 85.9% | SR leukemia 43.8%

Nc1ccc(-c2ccc(-c3ccccc3N)c3[nH]c4ccccc4c23)cc1
inactive: HT29 colon 13.9% | SNB-75 CNS 28.4% | SNB-19 CNS 39% | U251 CNS 35.4% | PC-3 prostate 24.9% | UACC-62 melanoma 25.4% | LOX IMVI melanoma 27.7% | SK-MEL-28 melanoma 51% | SK-MEL-2 melanoma 19.5% | EKVX NSCLC 34.9% | SN12C renal 32.7% | UO-31 renal 22.5% | TK-10 renal 23.8% | ACHN renal 32.1% | CAKI-1 renal 25.4% | A498 renal 20.6% | CCRF-CEM leukemia 13% | MOLT-4 leukemia 22% | SR leukemia 19.6%
active: SK-MEL-5 melanoma 6.03%

CCOC(=O)c1sc(-c2ccc(OS(=O)(=O)c3ccc(Br)s3)c(C=O)c2)nc1C
active: HT29 colon -17.9% | SNB-75 CNS -5.48% | U251 CNS -4.79% | SK-MEL-5 melanoma -92.6% | LOX IMVI melanoma -54.5% | SN12C renal 4.77% | UO-31 renal -0.882% | TK-10 renal -1.6% | ACHN renal 7.37% | CAKI-1 renal 3.48% | CCRF-CEM leukemia 8.75% | MOLT-4 leukemia 9.25%
inactive: SNB-19 CNS 14.4% | PC-3 prostate 20.1% | UACC-62 melanoma 12.3% | SK-MEL-28 melanoma 55% | SK-MEL-2 melanoma 11.3% | EKVX NSCLC 85.6% | A498 renal 65.3% | SR leukemia 13.9%

COc1ccc2oc(=O)cc(Cn3cc(Cn4cnc5c4c(=O)n(C)c(=O)n5C)nn3)c2c1
inactive: HT29 colon 99% | SNB-75 CNS 93.8% | SNB-19 CNS 99.5% | U251 CNS 101% | PC-3 prostate 102% | SK-MEL-5 melanoma 98.9% | UACC-62 melanoma 91.7% | LOX IMVI melanoma 98.2% | SK-MEL-28 melanoma 105% | SK-MEL-2 melanoma 106% | EKVX NSCLC 103% | SN12C renal 95.9% | UO-31 renal 83.3% | TK-10 renal 100% | ACHN renal 98.7% | CAKI-1 renal 95.3% | A498 renal 103% | CCRF-CEM leukemia 106% | MOLT-4 leukemia 103% | SR leukemia 106%

CC(=O)c1ccc(NC(=O)Nc2ccc(S(=O)(=O)Nc3ccc(Cl)nn3)cc2)cc1
inactive: HT29 colon 111% | SNB-75 CNS 86.4% | SNB-19 CNS 95.8% | U251 CNS 103% | PC-3 prostate 104% | SK-MEL-5 melanoma 100% | UACC-62 melanoma 92% | LOX IMVI melanoma 99% | SK-MEL-28 melanoma 107% | SK-MEL-2 melanoma 108% | EKVX NSCLC 99% | SN12C renal 97.9% | UO-31 renal 78.5% | TK-10 renal 119% | ACHN renal 103% | CAKI-1 renal 93% | A498 renal 84% | CCRF-CEM leukemia 116% | MOLT-4 leukemia 104% | SR leukemia 117%

O=C(NC1C(O)OC(CO)C(O)C1O)NS(=O)(=O)c1ccc(Cl)cc1 (stereo not given)
inactive: HT29 colon 93.2% | SNB-75 CNS 94% | SNB-19 CNS 101% | U251 CNS 103% | PC-3 prostate 94.5% | SK-MEL-5 melanoma 104% | UACC-62 melanoma 94.8% | LOX IMVI melanoma 101% | SK-MEL-28 melanoma 105% | SK-MEL-2 melanoma 101% | EKVX NSCLC 109% | SN12C renal 98.1% | UO-31 renal 77.1% | TK-10 renal 110% | ACHN renal 102% | CAKI-1 renal 94.4% | A498 renal 95.2% | CCRF-CEM leukemia 99.1% | MOLT-4 leukemia 102% | SR leukemia 100%

O=C(O)c1cn(C2CC2)c2cc(N3CCN(C(=O)C[n+]4ccccc4)CC3)c(F)cc2c1=O
inactive: HT29 colon 109% | SNB-75 CNS 97.2% | SNB-19 CNS 99.4% | U251 CNS 92.4% | PC-3 prostate 106% | SK-MEL-5 melanoma 101% | UACC-62 melanoma 105% | LOX IMVI melanoma 98.1% | SK-MEL-28 melanoma 112% | SK-MEL-2 melanoma 96.5% | EKVX NSCLC 94.4% | SN12C renal 97.5% | UO-31 renal 88.1% | TK-10 renal 99.3% | ACHN renal 103% | CAKI-1 renal 94.3% | A498 renal 87.6% | CCRF-CEM leukemia 97.4% | MOLT-4 leukemia 104% | SR leukemia 107%

Fc1ccc(Oc2ccc(Nc3ncnc4onc(-c5ccccc5)c34)cc2)cc1
inactive: HT29 colon 109% | SNB-75 CNS 86.4% | SNB-19 CNS 94% | U251 CNS 91.4% | PC-3 prostate 101% | SK-MEL-5 melanoma 100% | UACC-62 melanoma 92.1% | LOX IMVI melanoma 95.8% | SK-MEL-28 melanoma 110% | SK-MEL-2 melanoma 112% | EKVX NSCLC 98.9% | SN12C renal 84.1% | UO-31 renal 52.3% | TK-10 renal 102% | ACHN renal 99.8% | CAKI-1 renal 93.5% | A498 renal 67% | CCRF-CEM leukemia 62.9% | MOLT-4 leukemia 88.7% | SR leukemia 102%

O=c1c2cccc(F)c2sc2c(N3CCNCC3)nc3ccccc3c12
active: HT29 colon -45.4% | MOLT-4 leukemia -18.8% | SR leukemia 3.21%
inactive: SNB-75 CNS 35.3% | SNB-19 CNS 46.5% | U251 CNS 10.3% | PC-3 prostate 39.8% | SK-MEL-5 melanoma 56.2% | UACC-62 melanoma 54% | LOX IMVI melanoma 19.9% | SK-MEL-28 melanoma 69.1% | SK-MEL-2 melanoma 95% | EKVX NSCLC 48.2% | SN12C renal 46.5% | UO-31 renal 23% | TK-10 renal 53% | ACHN renal 16% | CAKI-1 renal 39.4% | A498 renal 48.5% | CCRF-CEM leukemia 13.2%

Source: PubChem BioAssay (NCI)
